# Assay outcomes: PubChem BioAssay, National Center for Advancing Translational Sciences (NCATS)
# TDP1 cell noCPT: qHTS for Inhibitors of human tyrosyl-DNA phosphodiesterase 1 (TDP1): qHTS in cells in absence of CPT. DT40 Tdp1-/- hTDP1 cells, no CPT, ATP luminescence, 48 h. Potency, µM (doses to about 46.2 µM), for the others: at the highest dose activity change, negative = growth inhibition, hits mostly inhibitors. 420,000 tested, 15% active. AID 686978, 2013; also: potency is read from the fitted curve at half-maximal effect; nearly all actives have a fitted effect of over 55% in size
#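 Stably hTDP1-transfected Tdp1-null chicken DT40 cells were treated with library compounds minus camptothecin and grown for at least 48 hr at 37 °C, after which cellular ATP was quantified by luminescence.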
# HT1080 IDH1KD tx: qHTS for induction of synthetic lethality in tumor cells producing 2HG: qHTS for the HT-1080-IDH1KD cell line; HT-1080 IDH1 knockdown viability, ATP luminescence, 48 h; Potency, µM (top dose mostly 46.1 µM), without a hit: at the top dose activity, negative = toxicity, hits mostly cytotoxic; 360,000 tested, 2% active; AID 686971, 2013;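 also: potency is read from the fitted curve at half-maximal effect; 0% = DMSO wells and -100% = cell-free medium wells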
#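 Using the IDH1-knockdown HT-1080 line run in the same batch and compound series as the NT line, viability after 48 h at 37 °C was determined by CellTiter-Glo luminescence and expressed as % activity.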
# ELG1 DNA repair: qHTS screen for small molecules that inhibit ELG1-dependent DNA repair in human embryonic kidney (HEK293T) cells expressing luciferase-tagged ELG1; Potency, µM (highest dose often 46.1 µM), inactives show at the highest dose activity change, negative = inhibition, most hits filed as inhibitors; 330,000 tested, 2.3% active; HEK293T ELG1-luciferase reporter, luminescence, 16 h; DNA damage induced by 5-fluorouridine; also: potency is read from the fitted curve at half-maximal effect; nearly all actives have a fitted effect of over 55% in size
#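 HEK293T cells expressing luciferase-tagged ELG1 (2,000/well) received 5-Fluorouridine plus compound or DMSO for 16 hr at 37 °C. Luciferase was read by ONE-Glo luminescence after 30 min at room temperature.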
# IL1B secr inh: qHTS for Inhibitors of Inflammasome Signaling: IL-1-beta AlphaLISA Primary Screen; THP-1 LPS/ATP IL-1B secretion, AlphaLISA, 16 h; active compounds read low; activity change, % at 57.5 µM; 360,000 tested, 4.7% active; AID 743279, 2014; in the data active = activity change below about -50%; inconclusive = mostly about -30% to -49%
#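 Secreted IL-1B measured by AlphaLISA bead assay after 16 h compound exposure of THP-1 cells; compounds (final up to 57.5 uM) added 1 h before LPS (250 ng/mL) and ATP (1.25 mM) stimulation; lower signal means less secretion.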
# HT1080-NT tox: qHTS for induction of synthetic lethality in tumor cells producing 2HG: qHTS for the HT-1080-NT fibrosarcoma cell line; HT-1080-NT fibrosarcoma viability, CellTiter-Glo ATP luminescence, 48 h; Potency, µM (doses to about 46.1 µM), for the others: at the highest dose activity, negative = less viability, usual class: cytotoxic; 360,000 tested, 1.6% active; AID 686970, 2013;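 also: NT is the 2HG producing partner of a matched IDH1 knockdown line; potency is read from the fitted curve at half-maximal effect; 0% = DMSO-treated cells and -100% = media-only wells without cells; nearly all actives have a fitted effect of over 55% in size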
#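 Toxicity toward the 2HG-producing NT line was scored as %Activity, normalised to DMSO and no-cell wells, from CellTiter-Glo luminescence after 48 hours' treatment.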
# TDP1 cell CPT: qHTS for Inhibitors of human tyrosyl-DNA phosphodiesterase 1 (TDP1): qHTS in cells in presence of CPT | chicken DT40 Tdp1-/-;hTDP1 cells + 20 nM CPT, ATP luminescence, 48 h | Potency, µM (doses to about 46.2 µM), without a hit: at the highest dose activity change, negative = growth inhibition, hits mostly inhibitors | 420,000 tested, 12% active; also: potency is read from the fitted curve at half-maximal effect; nearly all actives have a fitted effect of over 55% in size
#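 Cell growth measured by CellTiter-Glo luminescence after a minimum 48 h, 37 C compound exposure with 20 nM CPT in Tdp1-knockout DT40 cells stably expressing hTDP1, seeded 400/well; qHTS titration format.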
# The depositor's hits bear a star; ? = inconclusive; . = not tested or not shown. In the library only some 19% were active in any assay of this set; here they are far more common. Unless noted, calls follow the shape of the dose curve; as a rule, active = well fitted curve in the direction sought with a large enough effect; inconclusive = small, poorly fitted or top-dose-only effect, or another doubt; inactive = no such curve, though single readings can be large; an effect the other way counts as inactive or inconclusive. Unless noted, % is scaled to controls: 0 for no effect and ±100 for the full control effect.
SMILES,TDP1 cell noCPT,HT1080 IDH1KD tx,ELG1 DNA repair,IL1B secr inh,HT1080-NT tox,TDP1 cell CPT
CN1CCN(C2=C(Cl)C(=O)N(C3CCCCC3)C2=O)CC1,?,-10%,-27%,?,5%,?
CNC[C@@H](CC1CCCCC1)NC[C@H](CC(C)C)NCCc1cccc(C(F)(F)F)c1,5.2µM*,?,?,-111*,23µM*,5.2µM*
Cc1ccc(S(=O)(=O)NCCc2cn3ccsc3n2)c(C)c1,-20%,.,.,.,.,-20%
Cc1nc(N)sc1C(=O)N1N=N1,-5%,16%,6%,.,20%,15%
COc1ccc(-n2nc([N+](=O)[O-])c(=NC3CCN(Cc4ccccc4)CC3)n2O)cc1,15µM*,-8%,-14%,-5,-10%,16µM*
Cc1c(CC(=O)N2CCCCC2)c(=O)oc2cc(O)ccc12,4%,.,.,.,.,-4%
N#Cc1cccc(Nc2c3c(nc4ccccc24)CCC3)c1,?,?,?,-59*,-27%,?
N#Cc1c(-c2ccccc2)nc2n1CCS2,?,10%,8%,-8,4%,21%
CCCCOC(=O)Cn1c(=N)n(CCN2CCOCC2)c2ccccc21,-17%,10%,.,20,-2%,9%
Cc1cc(C(C)(C)C)oc1C(=O)N1CCN(C(=O)c2oc(C(C)(C)C)cc2C)CC1,16µM*,13%,-1%,46,9%,18µM*
CCOC(CNC(=O)c1cccn2c(=O)c3c(C)c(C)sc3nc12)OCC,18µM*,0%,?,0,16%,16µM*
CN(Cc1ccc(F)cc1)C(=O)C(Cc1ccccc1)NC(=O)c1ccccc1 (centres undefined),18µM*,1%,?,-18,-4%,?
Cc1cc(SCNC(=O)c2ccccc2)nc(C(C)C)n1,-18%,0%,9%,15,6%,-11%
CC1(C(=O)O)CC(C)(C(=O)O)CC(C)(C(=O)O)C1 (centres undefined),1%,2%,9%,20,19%,-6%
COc1ccccc1NC(=S)N/N=C/c1ccc(O)cc1,5.8µM*,-9%,?,-101*,-16%,7.3µM*
COc1ccc2nc(/N=C(\N)NC(=O)N3c4ccccc4Sc4ccccc43)nc(C)c2c1,16µM*,-12%,-29%,4,7%,13µM*
Cc1ccc2nc3c(c(Nc4ccc5c(c4)OCCO5)c2c1)CCC3,18µM*,?,-21%,-92*,?,16µM*
CCN1CCN(CCCNC(=O)c2ccc3nc(Cc4ccccc4)oc3c2)CC1,22%,.,.,.,.,9%
Cc1cc(NC(=O)C2CCCCC2)n(-c2nc3ccccc3[nH]2)n1,16µM*,?,?,-22,?,23µM*
Cc1csc(NC(=O)CSc2ncnc3ccccc23)n1,?,-15%,2%,-89*,-8%,?
CSc1nc(N)nc2c1ncn2CC(=O)NCC(c1ccccc1)c1ccccc1,21µM*,-4%,?,25,-2%,15µM*
NNC(=O)c1[nH]c2ccccc2c1-c1ccccc1,15µM*,1.3µM*,?,24,?,?
CC(=O)[C@@]1(O)C(C)CC2C3C=C(C)C4=Cc5c(cnn5-c5ccccc5)C[C@]4(C)C3C(O)C[C@@]21C (some centres undefined),5.2µM*,21µM*,?,-91*,4.6µM*,4.6µM*
O=C(CC[C@H]1O[C@@H](n2cnc3c(NC(=O)c4ccccc4)ncnc32)[C@H](O)[C@@H]1O)NCC1CCCCC1,-4%,22%,.,-4,18%,-1%
Cn1cccc1CC(=O)N/N=C/c1cc([N+](=O)[O-])ccc1Cl,-9%,21%,15%,9,12%,16%
SMILES,TDP1 cell noCPT,HT1080 IDH1KD tx,ELG1 DNA repair,IL1B secr inh,HT1080-NT tox,TDP1 cell CPT
O=C(OCc1ccccc1)c1cccnc1Cl,-17%,13%,4%,0,15%,2%
O=C(NCc1ccc(Cl)cc1)C1CCN(S(=O)(=O)N2CCOCC2)CC1,-16%,10%,10%,25,3%,-10%
Cc1ccccc1-c1noc(-c2cc(-c3ccc(F)cc3)n[nH]2)n1,23µM*,.,.,.,.,21µM*
CCOC(=O)c1c(C)n(CCO)c2ccc(O)cc12,-12%,-2%,.,14,26%,-8%
O=C(N/N=C/c1ccc([N+](=O)[O-])o1)C(O)c1ccccc1 (centres undefined),6.5µM*,-27%,?,-7,?,8.2µM*
CCOC(=O)C1C2C=CC(CC2)N1c1ccccc1 (centres undefined),-4%,22%,.,-2,22%,-4%
Cc1cc(C)cc(NC(=O)CC23CC4CC(C2)CC(n2nnc(C)n2)(C4)C3)c1,-13%,-4%,?,-75*,4%,?
Cc1ccc(-n2nc(C)c3c(C)cc(=O)n(CC(=O)NCc4ccc(OC(C)C)cc4)c32)cc1,-11%,.,.,.,.,-15%
CC(=O)c1cccc(NC(=O)c2ccc3c(Cl)c4c(nc3c2)CCCC4)c1,23µM*,25%,11%,-21,27%,?
CCc1cccc(C)c1NS(=O)(=O)c1c(C(=O)N2CCC(C)CC2)c(C)n(C)c1C,?,.,.,.,.,18µM*
COc1cc(Cl)c(C)cc1Nc1nc2ccccc2nc1NS(=O)(=O)c1ccccc1,-27%,.,.,.,.,-16%
CCOC(=O)C1=CCN(S(=O)(=O)c2ccccc2Cl)C1c1cccc(C)c1 (centres undefined),?,-1%,.,35,2%,?
CCOc1ccc2nc(N3CCCC(C(=O)NCCc4ccc(C)cc4)C3)sc2c1 (centres undefined),15µM*,.,.,.,.,12µM*
N#Cc1ccccc1,-6%,9%,11%,5,-2%,-9%
CCC(CC)C(=O)Nc1cc(-c2cn3cccnc3n2)ccc1OC,-22%,.,.,.,.,-5%
O=C(O)c1ccc(C(=O)C(=O)c2ccccc2)cc1,16%,9%,-2%,28,8%,2%
